Results published in PubChem BioAssay AID803 (The Scripps Research Institute Molecular Screening Center, 2007).
The whole screen tested about 140,000 compounds, of which about 680 (0.49%) were called active. Rule as the data show it: active = activation above about 5% (passing the limit was not always enough); inactive = the rest. This excerpt belongs to a sample that is enriched for actives.

Target: Galanin receptor type 2 (Homo sapiens) (UniProt O43603)
Test: GALR2 receptor agonists, primary screen, cell-based (AID 803);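 also: 0% = vehicle buffer wells and 100% = reference agonist at full effect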
Settings: GALR2-expressing cells, agonist activation read-out; at 5.6 µM; hits give high values

Galanin receptor type 2 (Homo sapiens), sequence (O43603 whole entry, looked up): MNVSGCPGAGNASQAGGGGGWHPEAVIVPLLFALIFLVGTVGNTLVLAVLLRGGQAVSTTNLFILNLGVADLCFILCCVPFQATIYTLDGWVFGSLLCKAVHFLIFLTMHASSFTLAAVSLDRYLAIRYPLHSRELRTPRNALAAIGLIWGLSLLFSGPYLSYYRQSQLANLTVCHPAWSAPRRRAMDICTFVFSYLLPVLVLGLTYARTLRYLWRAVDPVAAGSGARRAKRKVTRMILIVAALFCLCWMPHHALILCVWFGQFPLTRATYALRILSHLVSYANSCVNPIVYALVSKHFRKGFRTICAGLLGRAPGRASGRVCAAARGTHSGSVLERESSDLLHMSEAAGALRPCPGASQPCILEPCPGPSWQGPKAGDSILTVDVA

activation, inactive:
Cc1ccc(C(C)NC(=O)Cn2nc(C)c([N+](=O)[O-])c2C)cc1 (configuration not stated) -0.83%
Cc1cccc(OCC(O)Cn2c(=N)n(CCN3CCOCC3)c3ccccc32)c1 (configuration not stated) -1.56%
Cc1c(C(=O)c2cccc([N+](=O)[O-])c2)c2ccccn2c1CCC#N 0.65%
CCOc1ccc(C(=O)Nc2cc(OC)ccc2OC)cc1 -2.67%
CNC(=S)NNC(=O)c1sccc1OCc1ccccc1 -1.56%
Cc1cc(C)nc(NC(=O)C(C)N2C(=O)c3ccccc3C2=O)n1 (configuration not stated) -2.31%
COc1ccc(Nc2cc(C)nc(-n3nc(C)cc3C)n2)cc1 0.3%
Cc1cccc2cc(CN(Cc3cccs3)C(c3nnnn3C3CCCC3)C(C)C)c(=O)[nH]c12 (configuration not stated) -1.34%
C=CCN(CC=C)S(=O)(=O)c1ccc(C(=O)Nc2sc3c(c2C(N)=O)CCCCC3)cc1 -0.72%
CCCCOc1ccc(C(=O)NCc2ccco2)cc1 -1.35%
Cc1sc2nc(COC(=O)C(NC(=O)c3ccc(Cl)cc3Cl)C(C)C)[nH]c(=O)c2c1C (configuration not stated) -1.47%
CCC(C)NC(=O)c1c(N)n(/N=C/c2cccs2)c2nc3ccccc3nc12 (configuration not stated) -0.44%
O=C(Nc1ccc(S(=O)(=O)N2CCc3ccccc3C2)cc1)c1ccccc1 -2.86%
C=CCn1c(CCNC(=O)c2cccs2)n[nH]c1=S -1.14%
COc1ccc(NC(=O)CN2C(=O)C(c3ccccc3)=NC23CCCCCC3)cc1OC -2.09%
Cc1cc(O)ccc1NC1=CC(=O)CC(C)(C)C1 -0.24%
CCN(c1ccccc1)S(=O)(=O)c1ccc(C(=O)Nc2nccs2)cc1 -3.23%
Cc1ccc(C(=O)NC(=S)NCCN2CCOCC2)cc1 -1.71%
CCCCCOc1ccc(CSC2=NCCN2)cc1[N+](=O)[O-] 0.31%
CCCCOc1ccc(C(=O)NCc2ccncc2)cc1 -0.14%
COc1ccc(/C(N)=N/OC(=O)CCCc2ccccc2)cc1 -0.21%
OC(COCC1COc2ccccc2O1)CN1CCN(c2ccc(F)cc2)CC1 (configuration not stated) -0.37%

activation, active:
C=CCN(CC=C)S(=O)(=O)c1ccc(C(=O)Nc2nc3c(s2)CCc2ccccc2-3)cc1 9.18%
COc1cc(SC#N)ccc1N=Cc1c(C)[nH]n(-c2ccc(C)cc2)c1=O 17.6%
OC(COc1cccc2ccccc12)CN1CCN(c2ccccn2)CC1 (configuration not stated) 14.5%
CCN(C(=O)CSc1ncn[nH]1)c1cccc2ccccc12 144%
CC1(C)CC(=O)C=C(NCCN2CCNCC2)C1 33.1%
